# In the supplement of paper PMC10849652:
# Targets with a hit are over-represented here; the source holds about 8,800 in all. About 0.5% of all pairs of compound and target were hits.
# Key:
# Experiment in all cases: log2 fold change, soluble protein after heating vs DMSO (PISA); higher = thermal stabilisation; K562 lysate, 10 uM; active = over 0.2 and 3.5 SD of the protein, either way, in both replicates (recomputed)
# nilotinib = compound: Cc1cn(-c2cc(NC(=O)c3ccc(C)c(Nc4nccc(-c5cccnc5)n4)c3)cc(C(F)(F)F)c2)cn1 [nilotinib]
# Summary of the method: (§1)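 Following dounce homogenisation of K562 pellets in PBS pH 7.4 with 1 mM MgCl2, crude extract at 1 mg/mL protein was incubated for 30 min with 10 μM compound. Aliquots were then heated for 3 min over 48°C-58°C and pooled, NP-40 was added to 0.5% at 4°C, and soluble protein was recovered as the supernatant at 21,000xg for 90 min. Channel-sum-equalised TMTpro 16plex LC-MS/MS quantified this protein. Each value, from duplicates, is a log-two fold change in thermal stability relative to solvent controls.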
# [1] = compound: Cc1nc(Nc2n[nH]c3c2CN(C(=O)N[C@H](CN(C)C)c2ccccc2)C3(C)C)c2sccc2n1
# Summary of the method: as §1
# dasatinib = compound: Cc1nc(Nc2ncc(C(=O)Nc3c(C)cccc3Cl)s2)cc(N2CCN(CCO)CC2)n1 [dasatinib]
# Summary of the method: as §1
# [2] = compound: Cc1ncc(-c2ccnc(Nc3ccc(S(C)(=O)=O)cc3)n2)n1C(C)C
# Summary of the method: as §1
# [3] = compound: Cn1cc(-c2ccc3c(c2)CCN3C(=O)Cc2cccc(C(F)(F)F)c2)c2c(N)ncnc21
# Summary of the method: as §1
# quisinostat = compound: Cn1cc(CNCC2CCN(c3ncc(C(=O)NO)cn3)CC2)c2ccccc21 [quisinostat]
# Summary of the method: as §1
# tipifarnib = compound: Cn1cncc1[C@@](N)(c1ccc(Cl)cc1)c1ccc2c(c1)c(-c1cccc(Cl)c1)cc(=O)n2C [tipifarnib]
# Summary of the method: as §1
# [4] = compound: NC(=O)Nc1cc(-c2cccc(F)c2)sc1C(=O)N[C@H]1CCCNC1
# Summary of the method: as §1
# [5] = compound: NC(=O)c1cnc(N[C@@H]2CCCC[C@@H]2N)nc1Nc1cccc(-n2nccn2)c1
# Summary of the method: as §1
# [6] = compound: NC1(c2ccc(-c3nc4ccn5c(=O)[nH]nc5c4cc3-c3ccccc3)cc2)CCC1
# Summary of the method: as §1
# [7] = compound: NCC(=O)Nc1ccc(-n2nc(C(F)(F)F)cc2-c2ccc3c(ccc4ccccc43)c2)cc1
# Summary of the method: as §1
# vorinostat = compound: O=C(CCCCCCC(=O)Nc1ccccc1)NO [vorinostat]
# Summary of the method: as §1
# silmitasertib = compound: O=C(O)c1ccc2c(c1)nc(Nc1cccc(Cl)c1)c1ccncc12 [silmitasertib]
# Summary of the method: as §1
# [8] = compound: O=C1NC(=O)C(c2cnc3ccccn23)=C1c1cn2c3c(cc(F)cc13)CN(C(=O)N1CCCCC1)CC2
# Summary of the method: as §1
# entospletinib = compound: c1cn2cc(-c3ccc4cn[nH]c4c3)nc(Nc3ccc(N4CCOCC4)cc3)c2n1 [entospletinib]
# Summary of the method: as §1
# UniProt P15923, sequence (P15923 whole entry, looked up): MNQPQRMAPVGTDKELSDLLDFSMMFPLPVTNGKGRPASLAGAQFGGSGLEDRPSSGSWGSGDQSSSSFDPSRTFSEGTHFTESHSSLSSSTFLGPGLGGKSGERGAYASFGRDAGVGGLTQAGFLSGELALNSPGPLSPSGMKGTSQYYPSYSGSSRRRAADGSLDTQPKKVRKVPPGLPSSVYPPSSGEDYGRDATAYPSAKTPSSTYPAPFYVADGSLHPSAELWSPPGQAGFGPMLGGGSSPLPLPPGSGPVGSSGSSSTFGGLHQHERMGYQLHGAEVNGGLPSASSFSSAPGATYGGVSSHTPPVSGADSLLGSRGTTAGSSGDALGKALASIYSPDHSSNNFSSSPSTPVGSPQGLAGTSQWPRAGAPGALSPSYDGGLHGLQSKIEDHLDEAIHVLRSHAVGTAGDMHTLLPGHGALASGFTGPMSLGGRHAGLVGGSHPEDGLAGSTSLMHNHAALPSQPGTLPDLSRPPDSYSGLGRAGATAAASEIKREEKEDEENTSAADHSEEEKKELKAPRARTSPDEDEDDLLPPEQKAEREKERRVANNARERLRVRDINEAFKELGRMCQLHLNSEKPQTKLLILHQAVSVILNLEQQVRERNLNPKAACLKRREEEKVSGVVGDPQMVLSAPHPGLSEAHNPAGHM
# UniProt Q9BUF5, sequence (Q9BUF5 whole entry, looked up): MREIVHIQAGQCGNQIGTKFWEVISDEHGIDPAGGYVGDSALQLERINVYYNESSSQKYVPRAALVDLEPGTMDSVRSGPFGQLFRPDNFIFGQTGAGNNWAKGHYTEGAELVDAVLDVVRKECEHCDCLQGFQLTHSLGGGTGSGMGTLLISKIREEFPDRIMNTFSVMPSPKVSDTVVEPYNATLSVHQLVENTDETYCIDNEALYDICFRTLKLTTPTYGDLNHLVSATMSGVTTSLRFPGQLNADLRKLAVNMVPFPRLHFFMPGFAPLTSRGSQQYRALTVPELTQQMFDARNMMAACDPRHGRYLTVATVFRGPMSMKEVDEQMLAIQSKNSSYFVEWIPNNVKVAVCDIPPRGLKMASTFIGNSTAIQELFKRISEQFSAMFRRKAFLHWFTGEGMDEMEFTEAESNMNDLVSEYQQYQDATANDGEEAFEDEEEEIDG
# UniProt Q86SX3, sequence (Q86SX3 whole entry, looked up): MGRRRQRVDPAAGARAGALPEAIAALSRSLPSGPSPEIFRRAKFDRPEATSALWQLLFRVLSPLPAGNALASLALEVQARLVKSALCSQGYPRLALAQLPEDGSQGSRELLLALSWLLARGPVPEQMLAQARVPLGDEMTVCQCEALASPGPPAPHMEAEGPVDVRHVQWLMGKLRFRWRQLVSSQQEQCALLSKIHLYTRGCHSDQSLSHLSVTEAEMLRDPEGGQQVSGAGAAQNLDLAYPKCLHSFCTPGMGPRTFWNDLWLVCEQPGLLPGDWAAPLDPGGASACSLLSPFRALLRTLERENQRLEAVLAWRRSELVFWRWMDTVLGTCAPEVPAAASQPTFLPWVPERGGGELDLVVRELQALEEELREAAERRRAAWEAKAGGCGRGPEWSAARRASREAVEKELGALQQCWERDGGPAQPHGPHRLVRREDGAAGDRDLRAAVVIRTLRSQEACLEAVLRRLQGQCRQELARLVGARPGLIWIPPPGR
# UniProt Q9NRX6, sequence (Q9NRX6 whole entry, looked up): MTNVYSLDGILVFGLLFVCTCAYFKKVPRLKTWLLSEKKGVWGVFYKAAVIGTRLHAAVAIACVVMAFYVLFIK
# UniProt Q53S58, sequence (Q53S58 whole entry, looked up): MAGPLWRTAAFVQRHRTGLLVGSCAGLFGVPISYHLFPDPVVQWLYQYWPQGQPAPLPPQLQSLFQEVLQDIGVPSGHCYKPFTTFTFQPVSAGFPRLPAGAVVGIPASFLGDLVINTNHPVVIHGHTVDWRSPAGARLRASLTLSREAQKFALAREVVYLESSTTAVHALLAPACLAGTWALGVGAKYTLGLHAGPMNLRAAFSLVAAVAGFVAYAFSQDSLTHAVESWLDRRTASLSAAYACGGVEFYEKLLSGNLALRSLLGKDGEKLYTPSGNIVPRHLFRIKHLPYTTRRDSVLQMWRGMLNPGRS
# UniProt O95071, sequence (O95071 whole entry, looked up): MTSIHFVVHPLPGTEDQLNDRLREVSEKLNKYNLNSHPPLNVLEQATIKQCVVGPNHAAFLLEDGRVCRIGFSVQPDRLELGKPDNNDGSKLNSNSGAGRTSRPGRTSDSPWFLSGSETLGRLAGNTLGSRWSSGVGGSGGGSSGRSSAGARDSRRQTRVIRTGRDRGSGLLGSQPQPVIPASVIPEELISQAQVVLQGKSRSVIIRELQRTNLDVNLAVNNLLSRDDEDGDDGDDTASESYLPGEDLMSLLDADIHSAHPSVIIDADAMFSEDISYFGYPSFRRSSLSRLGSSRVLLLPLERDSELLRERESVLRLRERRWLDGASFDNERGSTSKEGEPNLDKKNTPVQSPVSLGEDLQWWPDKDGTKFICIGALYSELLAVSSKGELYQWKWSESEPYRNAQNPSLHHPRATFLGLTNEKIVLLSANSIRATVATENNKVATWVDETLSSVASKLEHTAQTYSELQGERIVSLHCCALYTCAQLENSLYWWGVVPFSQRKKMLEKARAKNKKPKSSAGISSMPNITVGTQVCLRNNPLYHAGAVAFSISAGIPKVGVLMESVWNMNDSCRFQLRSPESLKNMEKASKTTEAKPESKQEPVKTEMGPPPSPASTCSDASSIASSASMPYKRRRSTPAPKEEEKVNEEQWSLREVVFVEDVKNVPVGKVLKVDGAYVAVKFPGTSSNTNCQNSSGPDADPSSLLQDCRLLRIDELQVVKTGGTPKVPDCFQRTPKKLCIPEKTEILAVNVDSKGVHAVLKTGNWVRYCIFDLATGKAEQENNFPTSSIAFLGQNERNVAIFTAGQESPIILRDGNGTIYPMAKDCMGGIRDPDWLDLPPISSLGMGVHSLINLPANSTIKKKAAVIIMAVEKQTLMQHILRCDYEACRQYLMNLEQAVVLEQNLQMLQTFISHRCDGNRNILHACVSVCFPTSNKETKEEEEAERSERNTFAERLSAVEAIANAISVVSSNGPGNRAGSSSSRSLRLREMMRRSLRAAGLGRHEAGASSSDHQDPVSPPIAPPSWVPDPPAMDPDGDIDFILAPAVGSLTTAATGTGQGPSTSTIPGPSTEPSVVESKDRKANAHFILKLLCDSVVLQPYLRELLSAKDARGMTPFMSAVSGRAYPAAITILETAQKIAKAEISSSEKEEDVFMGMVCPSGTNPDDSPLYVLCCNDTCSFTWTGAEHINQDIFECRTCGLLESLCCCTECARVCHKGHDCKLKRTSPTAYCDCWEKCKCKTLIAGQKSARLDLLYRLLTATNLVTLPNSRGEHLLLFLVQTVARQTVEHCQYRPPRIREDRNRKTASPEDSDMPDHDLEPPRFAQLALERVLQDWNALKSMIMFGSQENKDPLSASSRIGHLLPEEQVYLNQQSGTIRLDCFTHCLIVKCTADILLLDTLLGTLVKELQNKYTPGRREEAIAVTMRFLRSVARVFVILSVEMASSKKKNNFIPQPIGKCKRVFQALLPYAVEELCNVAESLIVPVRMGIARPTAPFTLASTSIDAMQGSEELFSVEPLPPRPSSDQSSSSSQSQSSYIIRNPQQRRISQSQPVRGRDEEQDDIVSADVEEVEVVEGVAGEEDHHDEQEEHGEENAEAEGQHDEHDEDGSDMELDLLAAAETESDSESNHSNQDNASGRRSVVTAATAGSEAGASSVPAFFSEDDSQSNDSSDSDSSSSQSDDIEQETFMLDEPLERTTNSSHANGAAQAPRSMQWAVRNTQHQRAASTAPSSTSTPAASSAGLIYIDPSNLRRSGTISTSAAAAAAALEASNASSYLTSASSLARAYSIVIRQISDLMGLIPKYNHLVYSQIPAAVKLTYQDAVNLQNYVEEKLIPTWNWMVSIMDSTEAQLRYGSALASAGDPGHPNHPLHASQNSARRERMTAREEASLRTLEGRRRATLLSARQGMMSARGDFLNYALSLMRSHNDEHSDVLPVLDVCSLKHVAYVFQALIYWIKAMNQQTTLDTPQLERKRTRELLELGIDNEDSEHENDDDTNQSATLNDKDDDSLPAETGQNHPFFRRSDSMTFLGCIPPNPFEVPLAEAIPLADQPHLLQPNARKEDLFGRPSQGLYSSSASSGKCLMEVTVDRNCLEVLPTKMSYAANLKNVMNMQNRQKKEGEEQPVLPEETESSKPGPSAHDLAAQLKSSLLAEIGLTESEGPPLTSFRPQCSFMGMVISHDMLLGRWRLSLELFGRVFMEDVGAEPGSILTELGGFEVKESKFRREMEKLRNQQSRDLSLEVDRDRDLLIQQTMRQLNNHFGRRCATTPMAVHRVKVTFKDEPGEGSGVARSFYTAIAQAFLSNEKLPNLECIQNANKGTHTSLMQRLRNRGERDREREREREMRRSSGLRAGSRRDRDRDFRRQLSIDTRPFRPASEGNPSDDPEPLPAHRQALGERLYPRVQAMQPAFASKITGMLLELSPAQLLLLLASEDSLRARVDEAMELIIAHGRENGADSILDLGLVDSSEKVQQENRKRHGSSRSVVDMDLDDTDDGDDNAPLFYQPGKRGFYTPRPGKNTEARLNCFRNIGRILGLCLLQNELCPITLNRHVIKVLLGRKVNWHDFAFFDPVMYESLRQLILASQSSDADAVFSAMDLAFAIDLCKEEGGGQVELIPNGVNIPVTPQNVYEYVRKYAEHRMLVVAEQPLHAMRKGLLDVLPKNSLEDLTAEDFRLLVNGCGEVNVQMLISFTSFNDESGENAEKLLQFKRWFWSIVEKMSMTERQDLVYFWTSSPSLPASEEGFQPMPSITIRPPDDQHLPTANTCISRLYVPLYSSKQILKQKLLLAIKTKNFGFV
# UniProt Q96LJ8, sequence (Q96LJ8 whole entry, looked up): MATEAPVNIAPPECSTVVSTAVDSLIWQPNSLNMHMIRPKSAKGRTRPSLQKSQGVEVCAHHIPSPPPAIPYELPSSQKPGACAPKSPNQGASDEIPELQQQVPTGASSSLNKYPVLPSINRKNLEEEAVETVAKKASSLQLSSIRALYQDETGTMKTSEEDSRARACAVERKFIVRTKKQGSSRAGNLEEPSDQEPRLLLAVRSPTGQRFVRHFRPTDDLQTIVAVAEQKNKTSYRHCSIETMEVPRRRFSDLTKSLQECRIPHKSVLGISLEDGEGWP
Target,log2 fold change (nilotinib),log2 fold change [1],log2 fold change (dasatinib),log2 fold change [2],log2 fold change [3],log2 fold change (quisinostat),log2 fold change (tipifarnib),log2 fold change [4],log2 fold change [5],log2 fold change [6],log2 fold change [7],log2 fold change (vorinostat),log2 fold change (silmitasertib),log2 fold change [8],log2 fold change (entospletinib)
TOE1 (UniProt Q96GM8),-0.039 (inactive),-0.012 (inactive),0.016 (inactive),0.04 (inactive),0.015 (inactive),-0.036 (inactive),0.006 (inactive),0.023 (inactive),-0.013 (inactive),-0.01 (inactive),-0.003 (inactive),-0.359 (active),0.041 (inactive),0.002 (inactive),0.043 (inactive)
TBL2 (UniProt Q9Y4P3),-0.025 (inactive),-0.043 (inactive),-0.008 (inactive),-0.004 (inactive),0.014 (inactive),-0.031 (inactive),-0.06 (inactive),-0.007 (inactive),0.003 (inactive),-0.037 (inactive),-0.035 (inactive),-0.292 (active),-0.007 (inactive),-0.035 (inactive),0.02 (inactive)
UBR5 (UniProt O95071),0.006 (inactive),0.027 (inactive),-0.028 (inactive),-0.019 (inactive),0.019 (inactive),-0.059 (inactive),-0.02 (inactive),0.005 (inactive),0.013 (inactive),-0.009 (inactive),0.009 (inactive),-0.234 (active),0.011 (inactive),-0.011 (inactive),-0.006 (inactive)
TUBB4A (UniProt P04350),0.027 (inactive),-0.026 (inactive),0.003 (inactive),-0.023 (inactive),0.067 (inactive),-0.196 (inactive),0.027 (inactive),0.085 (inactive),0.011 (inactive),0.023 (inactive),–,-0.448 (active),0.065 (inactive),0.095 (inactive),-0.056 (inactive)
TEDC1 (UniProt Q86SX3),0.015 (inactive),-0.016 (inactive),0.087 (inactive),-0.038 (inactive),0.05 (inactive),0.161 (inactive),-0.049 (inactive),-0.074 (inactive),0.104 (inactive),-0.022 (inactive),–,-0.356 (active),0.068 (inactive),-0.012 (inactive),-0.032 (inactive)
UBR4 (UniProt Q5T4S7),0.007 (inactive),0.002 (inactive),-0.027 (inactive),0.001 (inactive),0.018 (inactive),-0.014 (inactive),-0.001 (inactive),0.023 (inactive),-0.005 (inactive),-0.001 (inactive),0 (inactive),-0.14 (inactive),0.027 (inactive),-0.008 (inactive),0.009 (inactive)
TCF3 (UniProt P15923),0.028 (inactive),-0.118 (inactive),-0.018 (inactive),-0.057 (inactive),-0.139 (inactive),0.006 (inactive),-0.245 (inactive),0.055 (inactive),-0.019 (inactive),-0.003 (inactive),-0.007 (inactive),-0.141 (inactive),-0.031 (inactive),0 (inactive),-0.03 (inactive)
TECR (UniProt Q9NZ01),-0.06 (inactive),0.018 (inactive),-0.062 (inactive),-0.011 (inactive),-0.043 (inactive),-0.024 (inactive),-0.09 (inactive),0.041 (inactive),-0.009 (inactive),-0.047 (inactive),-0.031 (inactive),0.024 (inactive),0.076 (inactive),0.032 (inactive),0.033 (inactive)
TUBB4B (UniProt P68371),0.049 (inactive),-0.05 (inactive),-0.025 (inactive),-0.034 (inactive),-0.005 (inactive),0.033 (inactive),-0.001 (inactive),0.006 (inactive),-0.019 (inactive),0.009 (inactive),0.014 (inactive),-0.712 (active),0.024 (inactive),-0.001 (inactive),0.005 (inactive)
TUBE1 (UniProt Q9UJT0),0.036 (inactive),-0.051 (inactive),0.017 (inactive),-0.046 (inactive),-0.028 (inactive),-0.037 (inactive),0.029 (inactive),0.064 (inactive),0.007 (inactive),0.025 (inactive),0.024 (inactive),-0.264 (active),-0.049 (inactive),-0.036 (inactive),-0.027 (inactive)
TCF4 (UniProt P15884),-0.004 (inactive),-0.139 (inactive),0.077 (inactive),-0.057 (inactive),0.01 (inactive),0.161 (inactive),-0.147 (inactive),0.064 (inactive),0.016 (inactive),–,–,–,–,0.078 (inactive),-0.074 (inactive)
TUBB6 (UniProt Q9BUF5),-0.002 (inactive),-0.023 (inactive),-0.031 (inactive),0.006 (inactive),-0.006 (inactive),-0.028 (inactive),0.021 (inactive),0.022 (inactive),-0.001 (inactive),0.004 (inactive),0.013 (inactive),-0.558 (active),0.04 (inactive),0.013 (inactive),0.004 (inactive)
TSPAN13 (UniProt O95857),-0.067 (inactive),0.02 (inactive),-0.054 (inactive),0.121 (inactive),-0.35 (inactive),0.034 (inactive),-0.032 (inactive),-0.126 (inactive),0.035 (inactive),0.132 (inactive),-0.024 (inactive),0.104 (inactive),-0.008 (inactive),0.008 (inactive),-0.015 (inactive)
UBE2D1 (UniProt P51668),0.259 (active),-0.093 (inactive),-0.1 (inactive),-0.064 (inactive),0.033 (inactive),0.108 (inactive),-0.065 (inactive),-0.06 (inactive),-0.066 (inactive),0.029 (inactive),-0.01 (inactive),0.088 (inactive),-0.101 (inactive),-0.001 (inactive),0.056 (inactive)
TXNIP (UniProt Q9H3M7),0.091 (inactive),0.038 (inactive),-0.023 (inactive),-0.026 (inactive),0.012 (inactive),-0.077 (inactive),-0.022 (inactive),0.029 (inactive),–,0.005 (inactive),-0.076 (inactive),-0.399 (active),0.04 (inactive),-0.051 (inactive),0.024 (inactive)
UBXN2B (UniProt Q14CS0),-0.04 (inactive),-0.068 (inactive),0.08 (inactive),-0.208 (inactive),-0.099 (inactive),–,0.021 (inactive),–,-0.024 (inactive),-0.06 (inactive),0.095 (inactive),0.085 (inactive),0.053 (inactive),–,-0.032 (inactive)
TCF3 (UniProt X6REB3),–,–,–,–,–,–,–,–,–,–,-0.257 (inactive),–,–,–,–
UBAP2 (UniProt Q5JV08),-0.211 (inactive),0.172 (inactive),–,0.104 (inactive),–,–,0.133 (inactive),–,–,–,–,–,–,–,–
TCF3 isoform 2 (UniProt P15923),–,–,–,–,–,-0.05 (inactive),–,-0.005 (inactive),–,-0.068 (inactive),–,-0.196 (inactive),-0.056 (inactive),0.043 (inactive),–
TMEM177 (UniProt Q53S58),–,–,–,–,–,-0.018 (inactive),–,0.036 (inactive),0.029 (inactive),0.067 (inactive),-0.183 (inactive),-0.012 (inactive),-0.035 (inactive),0.034 (inactive),0.005 (inactive)
TMEM161B (UniProt Q8NDZ6),0.419 (active),-0.014 (inactive),–,0.053 (inactive),–,-0.07 (inactive),-0.117 (inactive),0.046 (inactive),-0.005 (inactive),-0.064 (inactive),-0.084 (inactive),0.225 (inactive),0 (inactive),0.019 (inactive),-0.026 (inactive)
TMEM167B (UniProt Q9NRX6),0.006 (inactive),0.031 (inactive),–,0.014 (inactive),–,-0.016 (inactive),-0.013 (inactive),0.027 (inactive),0.005 (inactive),-0.019 (inactive),0.019 (inactive),0 (inactive),0.009 (inactive),-0.033 (inactive),0.031 (inactive)
TNIK (UniProt C9J338),–,–,-0.055 (inactive),–,-0.043 (inactive),-0.292 (inactive),–,-0.043 (inactive),0.015 (inactive),-0.068 (inactive),0.195 (inactive),0.103 (inactive),-0.023 (inactive),0.006 (inactive),-0.049 (inactive)
UBXN10 (UniProt Q96LJ8),–,–,-0.007 (inactive),–,0.008 (inactive),-0.028 (inactive),–,0.035 (inactive),0.078 (inactive),0.014 (inactive),-0.018 (inactive),-0.321 (active),-0.005 (inactive),-0.002 (inactive),0 (inactive)
TMPO isoform 2 (UniProt P42167),–,–,-0.042 (inactive),–,-0.072 (inactive),–,–,–,–,–,-0.066 (inactive),–,–,–,0.032 (inactive)
"UBAP2, A0A0D9SFI5",–,–,–,–,–,0.151 (inactive),–,0.111 (inactive),–,–,–,–,–,-0.094 (inactive),–
